Measurements published in article PMC6925144, “A prospective compound screening contest identified broader inhibitors for Sirtuin 1” (Scientific Reports, 2019).

What follows are compounds tested against NAD-dependent deacetylase Sirtuin 1 (human, UniProt Q96EB6) (assay: primary screen, percent inhibition; higher = more effect of the substance). Conditions: 10 µM.
Parameters: mean of n = 4
Experimental: Note that the inhibitory assay was conducted with NAD+.

NAD-dependent deacetylase Sirtuin 1, sequence (Q96EB6 2-747 limits assumed): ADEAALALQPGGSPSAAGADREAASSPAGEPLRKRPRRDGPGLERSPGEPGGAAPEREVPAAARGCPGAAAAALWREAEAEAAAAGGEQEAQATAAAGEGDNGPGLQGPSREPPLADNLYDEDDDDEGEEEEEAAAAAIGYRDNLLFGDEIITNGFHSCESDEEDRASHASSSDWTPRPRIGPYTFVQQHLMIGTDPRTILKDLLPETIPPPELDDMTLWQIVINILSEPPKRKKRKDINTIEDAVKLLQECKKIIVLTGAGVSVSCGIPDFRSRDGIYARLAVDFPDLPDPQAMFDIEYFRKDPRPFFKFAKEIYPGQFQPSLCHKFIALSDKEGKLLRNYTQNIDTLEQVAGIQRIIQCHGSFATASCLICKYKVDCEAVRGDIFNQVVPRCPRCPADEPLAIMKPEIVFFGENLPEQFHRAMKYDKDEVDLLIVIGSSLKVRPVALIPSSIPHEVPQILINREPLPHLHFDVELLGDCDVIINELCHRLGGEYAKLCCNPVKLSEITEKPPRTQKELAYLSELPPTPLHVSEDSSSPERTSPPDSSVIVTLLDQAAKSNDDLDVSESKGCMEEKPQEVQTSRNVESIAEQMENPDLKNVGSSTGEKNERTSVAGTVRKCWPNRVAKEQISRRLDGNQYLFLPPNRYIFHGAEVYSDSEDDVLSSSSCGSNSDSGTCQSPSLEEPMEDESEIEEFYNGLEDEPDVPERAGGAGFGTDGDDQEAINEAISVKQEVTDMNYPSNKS

Row | Compound | TSA(without NAD+) / Inhibitory assay (Promega kit) / Mean (%) | TSA(with NAD+) / Inhibitory assay (Promega kit) / Mean (%)
1 | Cc1nc(N2CCC(C(N)=O)CC2)c2c3c(sc2n1)CCCCC3 | 14.5 | 
2 | Cc1nc(-c2ccc(CCNC(=O)c3ccc(NC(=O)c4cccs4)cc3)s2)cs1 | 27 | 
3 | Oc1cccc2c1Cc1c-2nc2ccc(Cl)cc2c1-c1ccccc1Cl |  | 24.3
4 | Cc1ccc(N(C)S(=O)(=O)c2cccc(C(=O)Nc3ccc4c(c3)C(=O)N(C)C4=O)c2)cc1 |  | 25
5 | O=C(NC(=S)Nc1ccc(-c2nc3ccccc3[nH]2)cc1)C12CC3CC(CC(C3)C1)C2 | 22.7 | 
6 | O=C1/C(=C/c2cnn(-c3ccccc3)c2)Oc2cc(O)ccc21 | 9.45 | 
7 | O=C(Nc1cccc(S(=O)(=O)N2CCOCC2)c1)c1cn(-c2ccccc2)nc1-c1ccc(Cl)cc1 | 13.8 | 
8 | c1ccc(-c2[nH]c3c(ccc4ccccc43)c2-c2ccccc2)cc1 | -0.157 | 
9 | Cc1ccc([N+](=O)[O-])cc1S(=O)(=O)Nc1ccc(C(=O)OC(C)C(=O)NC23CC4CC(CC(C4)C2)C3)cc1 (stereo not shown) | -3.81 | 
10 | Cc1sc2nc(-c3cccs3)nc(N3CCC(C(N)=O)CC3)c2c1C | -0.574 | 
11 | O=C1/C(=C/NNC(=O)C23CC4CC(CC(C4)C2)C3)c2ccccc2C(=O)N1Cc1ccccc1 | -173 | 
12 | COc1ccc(N(C)S(=O)(=O)c2cccc(C(=O)Nc3ccc(-n4cnnn4)cc3)c2)cc1 | 26.1 | 
13 | Cc1ccc(C(=O)Nc2nc3ccc(NS(=O)(=O)c4ccc5c(c4)CCC(=O)N5)cc3s2)s1 | 31.3 | 
14 | COc1ccc(N(C)S(=O)(=O)c2cccc(C(=O)Nc3ccc4ccccc4c3)c2)cc1 | -4.02 | 
15 | CN(c1ccccc1)S(=O)(=O)c1cccc(NC(=O)CCCc2c[nH]c3ccccc23)c1 | -10.4 | 
16 | Cc1sc2nc(CSc3ccccc3)nc(N3CCC(C(N)=O)CC3)c2c1C | -36.8 | 
17 | NC(=O)C1CCN(c2nc(CSc3ccccc3)nc3sc4c(c23)CCCC4)CC1 | 12.9 | 
18 | Cc1cccc(NS(=O)(=O)c2cccc(C(=O)OCC(=O)NC(=O)NC34CC5CC(CC(C5)C3)C4)c2)c1 |  | 31
19 | Cc1ccc(N(C)S(=O)(=O)c2cccc(C(=O)Nc3ccc(C(N)=O)cc3)c2)cc1 | 0.783 | 
20 | CCn1c2ccccc2c2cc(NC(=O)C(C)OC(=O)c3cccc(S(=O)(=O)Nc4ccc(Cl)cc4)c3)ccc21 (stereo not shown) | 23.9 | 

Row | Compound | TSA(without NAD+) / Inhibitory assay (Promega kit) / Mean (%) | TSA(with NAD+) / Inhibitory assay (Promega kit) / Mean (%)
21 | COc1ccc(N(C)S(=O)(=O)c2cccc(C(=O)Nc3ccc(Br)c(C(F)(F)F)c3)c2)cc1 | 5.07 | 
22 | COC(=O)c1cc(-c2csc(NC(=O)c3cccc(NC(=O)c4cnoc4C)c3)n2)c[nH]1 | 30.1 | 
23 | Cc1ccc(N(C)S(=O)(=O)c2cccc(C(=O)Nc3ccc(Br)c(C)c3)c2)cc1 |  | 27
24 | NC(=O)C1CCN(c2nc(-c3cccs3)nc3sc4c(c23)CCCC4)CC1 | 0.0174 | 
25 | Cc1ccc(C(C)(C)C)cc1S(=O)(=O)Nc1cccc(C(=O)NNC(=O)c2cccc(S(=O)(=O)Nc3cccc(C(F)(F)F)c3)c2)c1 | -8.09 | 
26 | CC(=C/c1ccccc1)/C=N/NC(=O)c1cc(-c2ccc(C)cc2)n[nH]1 | 0.0522 | 
27 | CCOc1cc(/C=N/NC(=O)c2cc3c(s2)CCCC3)ccc1OCC(=O)Nc1cccc(C(F)(F)F)c1 | -2.14 | 
28 | Cc1nc(N2CCC(C(N)=O)CC2)c2c3c(sc2n1)CCCC3 | 11.5 | 
29 | O=C1NC(=O)c2ccccc2/C1=C\NNC(=O)C12CC3CC(CC(C3)C1)C2 |  | 27.6
30 | O=C1NC(=S)NC(=O)C1=Cc1cn(-c2ccccc2)nc1-c1cc2ccccc2o1 |  | 57.2
31 | O=C1/C(=C\c2cc(Br)cc(Br)c2O)CC/C1=C\c1cc(Br)cc(Br)c1O | 44.3 | 
32 | O=C(NN/C=C1/C(=O)N(c2cccc(C(F)(F)F)c2)C(=O)c2ccccc21)c1cccc(S(=O)(=O)Nc2ccccc2Cl)c1 | -38.6 | 
33 | COc1ccc(N(C)S(=O)(=O)c2cccc(C(=O)Nc3ccc(Br)cc3)c2)cc1 |  | 29.2
34 | N#CC(C(=O)c1ccc(NS(=O)(=O)c2ccccc2)cc1)c1nc(-c2ccccn2)cs1 (stereo not shown) | -150 | 
35 | Cc1ccc(C(=O)Nc2ccc(NC(=O)NCC3CCCO3)cc2)cn1 (stereo not shown) | -1.1 | 
36 | CCCCCCCCNC(=O)/C(C#N)=C/c1c[nH]c2ccccc12 | 9.56 | 
37 | NC1=Nc2nc3ccccc3n2C(c2ccc(-c3ccc(C(=O)O)cc3)o2)N1 (stereo not shown) | 17.6 | 
38 | COc1ccc(N(C)S(=O)(=O)c2cccc(C(=O)Nc3ccc(Cl)cc3)c2)cc1 |  | 17.6
39 | COc1ccc(NC(=O)c2ccc(NC(=O)COC(=O)C34CC5CC(CC(Br)(C5)C3)C4)cc2)cc1 | 17.2 | 
40 | O=C(CCc1c[nH]c2ccccc12)Nc1nnc(-c2ccccc2)o1 | 10.8 | 
